p53 reactivator – mutant p53 re-activation in reporter cells; 320,000 compounds, 0.063% hits; H1299 p53-A138V BP100-luciferase reporter, luminescence, 24 h; Potency, µM (series often up to 92.2 µM), without a hit: at the top dose activity change, positive = activation, usual class: activators; AID 504706; note: % of control where 0% means no effect; nearly all actives have a fitted effect of over 45% in size
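H1299 (p53-null), stable ts p53-A138V + BP100-Luc; 1000 cells/well, Opti-MEM/10% FBS; cpd 4 pt, 1:5; 24 h, 37 deg C, 5% CO2; detection reagent 10 min RT; luminescence.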
FLuc modulator – inhibits or activates purified firefly luciferase, miR-21 counter-screen. 360,000 compounds, 6.9% hits. P08659. Potency, µM (highest dose often 57.5 µM), without a hit: top-dose activity change, negative = inhibition, usual class: inhibitors. purified FLuc, Km substrates, luminescence inhibition;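 note: plate controls were vehicle for no effect and reference inhibitor for full effect; nearly all actives have a fitted effect of over 55% in size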
Target sequence (P08659 whole entry, looked up): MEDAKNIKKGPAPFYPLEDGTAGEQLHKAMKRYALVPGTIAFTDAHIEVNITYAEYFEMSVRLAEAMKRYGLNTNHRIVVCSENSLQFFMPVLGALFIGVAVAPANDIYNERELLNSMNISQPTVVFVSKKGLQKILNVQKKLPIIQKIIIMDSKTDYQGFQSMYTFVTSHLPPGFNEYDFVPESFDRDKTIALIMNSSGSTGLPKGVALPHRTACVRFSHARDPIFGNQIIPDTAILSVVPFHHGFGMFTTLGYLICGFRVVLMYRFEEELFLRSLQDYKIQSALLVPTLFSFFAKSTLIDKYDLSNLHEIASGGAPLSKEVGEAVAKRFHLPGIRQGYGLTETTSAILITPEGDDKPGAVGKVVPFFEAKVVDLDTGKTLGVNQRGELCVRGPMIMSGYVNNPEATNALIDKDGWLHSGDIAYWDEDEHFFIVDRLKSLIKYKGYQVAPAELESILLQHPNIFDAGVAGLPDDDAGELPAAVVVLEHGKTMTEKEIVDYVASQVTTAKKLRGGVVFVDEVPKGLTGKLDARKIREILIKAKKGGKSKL
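Purified P. pyralis luciferase, 10 nM final, with Km-level 10 uM D-luciferin and 10 uM ATP in 50 mM Tris acetate pH 7.5, 10 mM Mg acetate, 0.01% Tween-20, 0.05% BSA; 6-point qHTS titration about 60 µM downward; luminescence read.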
SMN2 splice up – enhancers of SMN2 splice variant expression | HEK293 SMN2-luciferase splicing reporter, luminescence, 30-36 h | Potency, µM (doses to about 46.1 µM), inactives show at the top dose activity change, positive = activation, most hits filed as activators | 210,000 compounds, 2.8% hits | AID 1458; note: % of control where 0% means no effect; nearly all actives have a fitted effect of over 55% in size
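qHTS luciferase splicing reporter: luminescence rises when SMN2 exon 7 is included in transfected HEK293 cells. Compound exposure lasted 30-36 h at 37C, with 4.5 mM final sodium butyrate as control, followed by a ONE-Glo read.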
Rab9 promoter act – activators of Rab9 promoter. Huh7 Rab9 promoter-luciferase reporter, luminescence, 24 h. Potency, µM (series often up to 9.22 µM), for the others: top-dose activation, negative = inhibition, usual class: activators. 320,000 compounds, 2.8% hits; note: % of control where 0% means no effect; nearly all actives have a fitted effect of over 60% in size
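Stable Rab9-luc Huh7, 1500 cells/well, 2 h settle; cmpd in DMSO, 24 h, 37 °C/5% CO2; luciferase reagent 10 min RT; luminescence.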
ELG1 genotox – induces genotoxicity in HEK293T cells with luciferase-tagged ELG1; HEK293T ELG1-luciferase reporter, luminescence, 16 h; Potency, µM (titrated, usually from 46 µM), for the others: at the highest dose activity change, positive = activation, most hits filed as activators; 330,000 compounds, 1.3% hits; note: % of control where 0% means no effect; nearly all actives have a fitted effect of over 60% in size
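Genotoxic stress is detected as increased luminescence from luciferase-tagged ELG1 in HEK293T cells, measured with ONE-Glo after a 16 hr treatment at 37 °C.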
NPC1 promoter act – activators of NPC1 promoter; Huh7 NPC1 promoter luciferase reporter, 24 h; Potency, µM (doses to about 9.22 µM), without a hit: top-dose activation, hits mostly activators; 320,000 compounds, 2.4% hits; AID 485313; note: % of control where 0% means no effect; nearly all actives have a fitted effect of over 60% in size
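Cells: Huh7 expressing luciferase under the NPC1 promoter, 1500/well. Seeded 2 h, compound added, incubated 24 h at 37 °C. Luciferase reagent, 10 min ambient, then luminescence.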
* hit, by the source's call; ? = inconclusive; / = no result shown; [ ] = remark or other dose. Only some compounds are listed: those with a hit (about 7.3% of all), similar ones and a draw of the others. Calls come from the whole dose curve; as a rule, active = well fitted curve in the direction sought with a large enough effect; inconclusive = small, poorly fitted or top-dose-only effect, or another doubt; inactive = no such curve, though single readings can be large; an effect the other way counts as inactive or inconclusive. Potency is the fitted concentration of half-maximal effect.

SMILES	p53 reactivator	FLuc modulator	SMN2 splice up	Rab9 promoter act	ELG1 genotox	NPC1 promoter act
Cc1ccc(OCCNC(=O)c2ccccc2O)cc1	2.2%	?	/	12.6%	4.5%	1.4%
CCOc1ccccc1CNC(=O)c1cn(-c2ccc(OC)cc2)c(=O)c2ccccc12	/	9.53µM*	/	/	/	/
Cc1ccc(Nc2nc(C)cc(C)n2)c(Br)c1	0.1%	21.3µM*	4.4%	18.6%	7.6%	22.2%
COc1ccc(/C=N/N(Cc2ccccc2)c2ccccc2)cc1O	3.1%	?	5.5%	0.2%	4.0%	-1.0%
O=C(O)c1cc(NN=C2CCN(Cc3ccccc3)CC2)ccc1Cl	18.9%	?	/	2.82µM*	?	3.98µM*
C[N+]1(Cc2ccccc2)CCC(C(=O)OCC2CCCC2)CC1 (configuration not stated)	/	/	-9.6%	/	/	/
CN(C)S(=O)(=O)n1cnc([C@@H]2[C@@H]3C(=O)OC[C@@H]3C[C@]23N=CN(Cc2ccccc2)C3=O)c1	8.0%	1.0%	/	2.5%	2.0%	-2.0%
Cc1cc(NC(=O)c2cccs2)ncc1NC(=O)c1cccc(F)c1	8.4%	19µM*	?	3.16µM*	?	27.4%
COc1cccc(C2=CC(c3cccc(OC)c3OC)n3nnnc3N2)c1 (configuration not stated)	?	23.9µM*	?	12.3%	?	-10.8%
CCN(Cc1ccccc1)C(=O)Cn1cc(S(=O)(=O)Cc2cccc(Cl)c2)c2ccccc21	/	1.4%	/	/	/	/
COc1cccc(-c2nn(-c3ccccc3)cc2C(=O)NCC(=O)O)c1	13.5%	9.53µM*	4.0%	-2.2%	-3.7%	1.4%
Cc1ccc(C=C2C(=O)c3ccccc3C2=O)o1	?	0.477µM*	-7.5%[1.84 µM]	1.4%	7.8%	1.9%
COc1ccc2c(c1)CCc1c(C(=O)NCc3cccnc3)noc1-2	?	?	-0.6%	15.4%	20.6µM*	25.6%
CCC(O)c1cc2c(cc1NC(=O)c1cccc(Br)c1)OCCO2 (configuration not stated)	/	-16.5%	-11.2%	/	/	/
CC(C)(C)OC(=O)N/N=C/c1c[nH]c2ccccc12	?	9.53µM*	/	25.1%	15.2%	22.4%
Cn1c(CCNC(=O)c2ccco2)nc2cc(NC(=O)COc3ccc(Cl)cc3)ccc21	/	-3.6%	-9.6%	/	/	/
CCOc1ccc(CNc2nc3ccccc3n2C)cc1	?	12µM*	/	2µM*	?	3.16µM*
COc1cc(C)c(S(=O)(=O)Nc2ccccc2F)cc1C	-9.3%	2.7%	2.24µM*	-1.7%	-5.7%	-1.1%
COc1ccc(OC)c(CNC(=O)CN(c2ccc(C)cc2)S(=O)(=O)N(C)C)c1	/	4.3%	?	/	/	/
CCn1c(SCC(=O)Nc2cc(C)on2)nc2sc3c(c2c1=O)CCCC3	-6.4%	-0.5%	27.5%	1.2%	15.1%	1.3%
Cc1cc(NC(=O)c2cccs2)ncc1NC(=O)C(C)C	/	15.1µM*	/	2.24µM*	-3.0%	1.78µM*
O=[N+]([O-])c1cccc(/C=C/c2ccccn2)c1	21.3%	13.5µM*	/	?	8.4%	?
Cc1ccc(NC(=O)c2c(C)nn(-c3ccccc3)c2Cl)cc1	?	15.1µM*	28.2%	23.8%	9.0%	11.7%
Cc1ccn2c(Nc3ccc4c(c3)OCO4)c(-c3ccc(N(C)C)cc3)nc2c1	/	?	15.8µM*	/	/	/
COc1ccc(C(=O)N2CC3(CC(c4cccc(NC(=O)COc5ccc(Cl)cc5)c4)=NO3)C[C@@H]2C(N)=O)cc1 (some centres not stated)	-1.1%	10.7µM*	/	-1.7%	-11.8%	1.0%
SMILES	p53 reactivator	FLuc modulator	SMN2 splice up	Rab9 promoter act	ELG1 genotox	NPC1 promoter act
O=C(OCc1nc2ccccc2s1)c1cccc(N2C(=O)CCC2=O)c1	-0.9%	?	-1.8%	23.4%	6.8%	1.7%
COc1cccc(-n2cc(C(=O)Nc3cc(OC)c(OC)c(OC)c3)c3ccccc3c2=O)c1	/	-0.9%	/	/	/	/
CC1CC(C)CN(C(=O)c2cc3cc(Br)cc(Br)c3o2)C1 (configuration not stated)	12.2%	16.9µM*	11.3%	17.2%	?	14.8%
Cc1nc2c(oc3ccccc32)c(=O)o1	?	21.3µM*	16.6%	1.5%	?	-2.1%
COc1cccc2cc(C(=O)NCc3ccco3)c(=O)oc12	?	?	-21.9%	12.7%	13.8%	-0.9%
CSc1ccc(CN(C)C(=O)COc2ccc(C(=O)c3ccccc3)cc2)cc1	8.6%	?	/	3.3%	2.1%	-3.7%
Cc1cc(C(=O)NCc2ccccc2C)c2c(C)nn(-c3cccc(F)c3)c2n1	/	3.9%	/	/	/	/
COc1ccc(NC(=O)CCC2COc3ccccc3O2)c(OC)c1 (configuration not stated)	-22.4%	2.2%	-12.7%	2.7%	2.1%	-1.8%
Cc1ccc(CNc2nc3ccccc3n2C)o1	?	?	/	2µM*	?	?
CC1=NC(=O)C(N=Nc2cccc(C(=O)O)c2)N1c1ccccc1 (configuration not stated)	-12.5%	0.426µM*	0.501µM*	1.26µM*	?	?
Cc1ccc(/C=C2\SC(=S)N(/N=C/c3cc([N+](=O)[O-])ccc3O)C2=O)o1	-1.8%	23.9µM*	/	-6.0%	-4.4%	-1.1%
O=C1c2ccccc2C(=O)C1c1nccc2ccccc12	?	0.151µM*	0.631µM*	1.26µM*	0.082µM*	3.16µM*
Cc1cc(C)nc(Nc2ccc(F)cc2)n1	/	0.5%	/	-3.2%	9.2%	-3.6%
CCOC(=O)c1ccccc1NS(=O)(=O)c1ccc(N2CCCCS2(=O)=O)cc1	/	-2.3%	/	/	/	/
